The results in this text go back to PubChem BioAssay (Tox21).

Molecules are shown by their SMILES. Inconclusive results are not listed. Values without a mark were called inactive. Calls of active or inactive are those of the source. The call rests on the fitted dose curve; in most records, active means well fitted activation curve with a large enough effect in the repeat runs; inconclusive means weak or mixed curves; inactive means no such curve, though single readings can be large or run the other way.
On the % scale 0 is the no-effect control and ±100 the full control effect; potency means the concentration at half of the fitted maximal effect.

Chain of Nuclear receptor subfamily 1 group I member 2 (Rattus norvegicus) (Q9R1A7 whole entry, looked up): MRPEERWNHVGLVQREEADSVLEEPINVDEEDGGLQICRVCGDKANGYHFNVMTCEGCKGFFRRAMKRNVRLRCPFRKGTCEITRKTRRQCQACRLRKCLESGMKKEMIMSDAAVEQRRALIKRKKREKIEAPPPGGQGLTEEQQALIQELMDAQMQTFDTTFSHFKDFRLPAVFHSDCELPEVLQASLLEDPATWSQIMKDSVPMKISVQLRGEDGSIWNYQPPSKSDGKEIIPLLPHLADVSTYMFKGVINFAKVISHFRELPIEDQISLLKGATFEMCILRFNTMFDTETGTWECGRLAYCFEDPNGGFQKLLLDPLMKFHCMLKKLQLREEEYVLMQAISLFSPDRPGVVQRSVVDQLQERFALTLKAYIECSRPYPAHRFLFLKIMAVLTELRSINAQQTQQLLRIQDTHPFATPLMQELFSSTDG

This test addresses Nuclear receptor subfamily 1 group I member 2 (Rattus norvegicus) (UniProt Q9R1A7). Kind of test: Rat pregnane X receptor (rPXR) activation by small molecules, qHTS assay (AID 1346983). Further: nearly all actives have a fitted effect of over 20% in size. The settings on record: rPXR luciferase reporter cells, One-Glo luminescence, 24 h; max activation: hits give high values. The source says:
National Center for Advancing Translational Sciences [NCATS] NIH Chemical Genomics Center [NCGC] U.S. Environmental Protection Agency [EPA] National Institutes of Environmental Health Sciences [NIEHS] National Toxicology Program [NTP] Assay overview: The Pregnane X receptor (PXR), a ligand activated nuclear receptor plays a critical role in the regulation of genes involved in drug metabolism and transporters. PXR binds xenobiotics and when compounds interact with PXR produces enhanced expression of CYP3A genes. In humans PXR activation and CYP3A4 induction can be problematic due to their interactions with co-medicated drugs and decrease their efficacy or increase their own metabolism. However, there are known species-specific differences with regard to PXR activation that should be taken into account when animal PXR data are extrapolated to humans. A cell based rat PXR (rPXR) assay (developed by Puracyp, Inc., CA) was used to assess the activation of rPXR.
Assay Protocol Summary: rPXR cells were dispensed at 2,000 per well in 5uL of assay medium into white, solid-bottom 1536-well plates using a Multidrop Combi dispenser (Thermo Scientific). The assay plates were incubated at 37 C for 5hr before transferring 23 nL of test compounds dissolved in DMSO and positive control via Pintool station (Wako). The assay plates were incubated at 37 C for 24 hr. Then 5ul One-Glo assay reagent (Promega) was added to each plate by a Flying Reagent Dispenser (FRD, Aurora Discovery) and following 30 min incubation at room temperature, luciferase activity was quantified on a ViewLux plate reader (Perkin Elmer).
For orientation: In qHTS, concentration-response curves come from the screen itself.
For `COc1ccc(CN2CCN(C(c3ccc(F)cc3)c3ccc(F)cc3)CC2)c(OC)c1OC`, the max activation is -8.37%.
For `NC(=O)CC[C@@H]1NC(=O)[C@H](Cc2ccccc2)NC(=O)[C@H](Cc2ccc(O)cc2)NC(=O)CCSSC[C@@H](C(=O)N2CCC[C@H]2C(=O)N[C@@H](CCCN=C(N)N)C(=O)NCC(N)=O)NC(=O)[C@H](CC(N)=O)NC1=O`, the max activation is -2.21%.
In the case of `Clc1ccc2nsnc2c1NC1=NCCN1`, the max activation was -3.32%.
Turning to `CC(=O)N1CCN(c2ccc(OC[C@H]3CO[C@](Cn4ccnc4)(c4ccc(Cl)cc4Cl)O3)cc2)CC1`, the max activation is -4.95%.
As for `Oc1c(Cl)cc(Cl)c2cccnc12`, the max activation was 4.53%.
Turning to `Cn1cc(C(=O)[C@@H]2CCc3nc[nH]c3C2)c2ccccc21`, the max activation is -0.66%.
The same measure, in the same setting: the value for `O=C(Oc1cccc2cccnc12)c1ccccc1` was -3.5%; that for `CCOC(=O)/C=C(C)/C=C/C=C(C)/C=C/c1c(C)cc(OC)c(C)c1C` was -4.32%; that for `CCN1/C(=C/C=C/c2sc3ccccc3[n+]2CC)Sc2ccccc21` was -26.5%.
`Cc1cc(C2CCCCC2)n(O)c(=O)c1`: the max activation is -2.39%.
Same read-out and setting: the value for `CC(=O)SC[C@@H](Cc1ccccc1)C(=O)NCC(=O)OCc1ccccc1` was -6.71%; that for `CCc1oc2ccccc2c1C(=O)c1cc(Br)c(O)c(Br)c1` was -3.61%; that for `CC1=C(C(=O)OC(C)C)C(c2cccc([N+](=O)[O-])c2)C(C(=O)OC2CN(C(c3ccccc3)c3ccccc3)C2)=C(N)N1` (stereo not given) was -6.42%.
Same read-out and setting: the value for `CC[C@H](c1ccc(O)cc1)[C@@H](CC)c1ccc(O)cc1` was -4.59%; that for `C[C@H]1[C@H]2CC[C@H]3[C@@H]4CC=C5C[C@@H](N(C)C)CC[C@]5(C)[C@H]4CC[C@]23CN1C` was -5.76%.
Regarding `CCCC1O[C@@H]2C[C@H]3[C@@H]4CCC5=CC(=O)C=C[C@]5(C)[C@H]4[C@@H](O)C[C@]3(C)[C@]2(C(=O)CO)O1` (stereo not given in full), the Potency is 12.6 µM (active).
Regarding `Cc1c(C)c2c(c(C)c1O)CCC(C)(COc1ccc(CC3SC(=O)NC3=O)cc1)O2` (stereo not given), the max activation was -5.73%.
`COc1c(C)c2c(c(O)c1C/C=C(\C)CCC(=O)O)C(=O)OC2`: the max activation is -5.38%.
Take `Cc1cc(O)c2ccccc2c1O`: the max activation is 10%.
Consider `CCOC(=O)O[C@]1(C(=O)OCCl)CC[C@H]2[C@@H]3CCC4=CC(=O)C=C[C@]4(C)[C@H]3[C@@H](O)C[C@@]21C`, for which the max activation was -1.8%.
For `CC(C)(C)C(=O)OCOC(=O)[C@@H]1N2C(=O)[C@@H](NC(=O)[C@H](N)c3ccccc3)[C@H]2SC1(C)C`, the max activation is -1.52%.
Still for that read-out and setting: for `CCN(CC)CCNC(=O)c1c(C)[nH]c(/C=C2\C(=O)Nc3ccc(F)cc32)c1C` the value was -11.9%; for `CN1CCN(CCC(=O)N2c3ccccc3Sc3ccc(C(F)(F)F)cc32)CC1`, -0.926%; for `CC(C)(C)NC(=O)[C@@H]1C[C@@H]2CCCC[C@@H]2CN1C[C@@H](O)[C@H](Cc1ccccc1)NC(=O)[C@H](CC(N)=O)NC(=O)c1ccc2ccccc2n1`, 7.59%.
Still for that read-out and setting: for `NC(=O)NS(=O)(=O)c1ccc(N)cc1` the value was -4.58%.
Same read-out and setting: the value for `O=C(Nc1cccc(C(F)(F)F)c1)c1cc(Br)cc(Br)c1O` was -18.6%.
Regarding `Clc1ccccc1C(c1ccccc1)(c1ccccc1)n1ccnc1`, the Potency is 3.98 µM (active).
As to `CCCCCCC[N+](CC)(CC)CCCCc1ccc(Cl)cc1`, the max activation is -3.24%.
The same measure, in the same setting: the value for `Cc1cccc(CN2CCN(C(c3ccccc3)c3ccc(Cl)cc3)CC2)c1` (stereo not given) was -4.36%; that for `CC(C)=CCOc1ccc(/C=C/C(=O)c2ccc(OCC=C(C)C)cc2OCC(=O)O)cc1` was -3.35%; that for `CSc1ccc2c(c1)C(N1CCN(C)CC1)Cc1ccccc1S2` (stereo not given) was -6.14%.
As for `COc1cc(/C=C/C(=O)O[C@H]2CC[C@]34C[C@]35CC[C@]3(C)[C@@H]([C@H](C)CCC=C(C)C)CC[C@@]3(C)[C@@H]5CC[C@H]4C2(C)C)ccc1O`, the max activation is -10.7%.
For the compound `O=c1[nH]cnc2nc[nH]c12`, the max activation was -3.71%.
Same read-out and setting: the value for `O=C1Cc2cc(CCN3CCN(c4nsc5ccccc45)CC3)c(Cl)cc2N1` was -10.8%; that for `CN(C)[C@@H]1C(=O)C(C(N)=O)=C(O)[C@@]2(O)C(=O)C3=C(O)c4c(O)ccc(Cl)c4[C@@H](O)[C@H]3C[C@@H]12` was -0.517%.
Turning to `COc1ccc(-c2ccc3cc(C(=O)O)ccc3c2)cc1C12CC3CC(CC(C3)C1)C2`, the max activation is -8.07%.
Still for that read-out and setting: the value for `CN1CCC(Nc2ncc3ncnc(Nc4ccc(F)c(Cl)c4)c3n2)CC1` was -19.5%; that for `Cc1ccc(O)c2ncccc12` was -0.8%; that for `N/C(=N\N=C\c1ccc(Cl)cc1)N/N=C/c1ccc(Cl)cc1` was -3.26%.
Turning to `OCCN1CCN(CC/C=C2/c3ccccc3Sc3ccc(C(F)(F)F)cc32)CC1`, the max activation was -7.9%.
